Test results taken from the supplement of paper PMC10849652.
About 8,800 targets were measured; listed, in parts, are those with a hit and a random draw of the rest. About 0.5% of all pairs of compound and target were hits.

What was measured:
Experiment in all cases: log2 fold change, soluble protein after heating vs DMSO (PISA); higher = thermal stabilisation; K562 lysate, 10 uM; active = over 0.2 and 3.5 SD of the protein, either way, in both replicates (recomputed)
nilotinib = compound: Cc1cn(-c2cc(NC(=O)c3ccc(C)c(Nc4nccc(-c5cccnc5)n4)c3)cc(C(F)(F)F)c2)cn1 [nilotinib]
In short: (§1)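 Quantification was by TMTpro 16plex LC-MS/MS with equalised channel sums, applied to the supernatant after 21,000xg for 90 min. Samples were crude K562 extract at 1 mg/mL protein in PBS pH 7.4 with 1 mM MgCl2, treated with 10 μM compound for 30 min, heated for 3 min across 48°C-58°C, pooled and brought to 0.5% NP-40 at 4°C. Values are log-two fold changes in thermal stability relative to solvent controls, from duplicates.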

[1] = compound: Cc1nc(Nc2n[nH]c3c2CN(C(=O)N[C@H](CN(C)C)c2ccccc2)C3(C)C)c2sccc2n1
In short: as §1

dasatinib = compound: Cc1nc(Nc2ncc(C(=O)Nc3c(C)cccc3Cl)s2)cc(N2CCN(CCO)CC2)n1 [dasatinib]
In short: as §1

[2] = compound: Cc1ncc(-c2ccnc(Nc3ccc(S(C)(=O)=O)cc3)n2)n1C(C)C
In short: as §1

[3] = compound: Cn1cc(-c2ccc3c(c2)CCN3C(=O)Cc2cccc(C(F)(F)F)c2)c2c(N)ncnc21
In short: as §1

quisinostat = compound: Cn1cc(CNCC2CCN(c3ncc(C(=O)NO)cn3)CC2)c2ccccc21 [quisinostat]
In short: as §1

tipifarnib = compound: Cn1cncc1[C@@](N)(c1ccc(Cl)cc1)c1ccc2c(c1)c(-c1cccc(Cl)c1)cc(=O)n2C [tipifarnib]
In short: as §1

[4] = compound: NC(=O)Nc1cc(-c2cccc(F)c2)sc1C(=O)N[C@H]1CCCNC1
In short: as §1

[5] = compound: NC(=O)c1cnc(N[C@@H]2CCCC[C@@H]2N)nc1Nc1cccc(-n2nccn2)c1
In short: as §1

[6] = compound: NC1(c2ccc(-c3nc4ccn5c(=O)[nH]nc5c4cc3-c3ccccc3)cc2)CCC1
In short: as §1

Measured: log2 fold change

CDKN2AIP (UniProt Q9NXV6)
Sequence of UniProt Q9NXV6 (Q9NXV6 whole entry, looked up): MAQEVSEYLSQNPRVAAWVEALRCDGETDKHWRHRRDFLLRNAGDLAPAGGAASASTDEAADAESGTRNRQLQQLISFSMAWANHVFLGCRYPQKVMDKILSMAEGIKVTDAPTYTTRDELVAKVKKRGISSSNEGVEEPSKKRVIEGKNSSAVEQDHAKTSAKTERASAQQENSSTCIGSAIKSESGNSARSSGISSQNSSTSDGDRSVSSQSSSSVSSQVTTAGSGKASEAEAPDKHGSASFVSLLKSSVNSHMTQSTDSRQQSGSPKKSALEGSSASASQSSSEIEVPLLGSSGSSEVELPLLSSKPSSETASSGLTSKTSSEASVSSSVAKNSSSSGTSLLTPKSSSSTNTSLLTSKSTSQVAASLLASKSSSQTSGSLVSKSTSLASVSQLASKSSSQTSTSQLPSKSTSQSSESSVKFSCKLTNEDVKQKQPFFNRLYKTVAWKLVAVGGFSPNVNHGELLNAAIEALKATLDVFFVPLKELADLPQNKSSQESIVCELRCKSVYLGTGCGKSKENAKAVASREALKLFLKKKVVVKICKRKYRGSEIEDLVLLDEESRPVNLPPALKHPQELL
inactive: nilotinib 0.002 | [1] -0.023 | dasatinib -0.004 | [2] -0.008 | [3] -0.014 | quisinostat -0.031 | tipifarnib 0.005 | [4] 0.008 | [5] -0.01 | [6] 0.001

CDC123 (UniProt O75794)
inactive: nilotinib 0.026 | [1] -0.011 | dasatinib -0.006 | [2] -0.104 | [3] 0.033 | quisinostat 0.008 | tipifarnib -0.008 | [4] 0.022 | [5] -0.009 | [6] 0.017

CCNB2 (UniProt O95067)
active: [2] 0.21
inactive: nilotinib -0.053 | [1] 0.081 | dasatinib -0.016 | [3] -0.046 | quisinostat -0.081 | tipifarnib -0.029 | [4] 0.012 | [5] -0.038 | [6] 0

BTAF1 (UniProt O14981)
inactive: nilotinib -0.005 | [1] 0.018 | dasatinib -0.028 | [2] 0.007 | [3] 0.008 | quisinostat -0.015 | tipifarnib -0.011 | [4] 0.033 | [5] 0.016 | [6] 0.004

CASP3 (UniProt P42574)
Sequence of UniProt P42574 (P42574 whole entry, looked up): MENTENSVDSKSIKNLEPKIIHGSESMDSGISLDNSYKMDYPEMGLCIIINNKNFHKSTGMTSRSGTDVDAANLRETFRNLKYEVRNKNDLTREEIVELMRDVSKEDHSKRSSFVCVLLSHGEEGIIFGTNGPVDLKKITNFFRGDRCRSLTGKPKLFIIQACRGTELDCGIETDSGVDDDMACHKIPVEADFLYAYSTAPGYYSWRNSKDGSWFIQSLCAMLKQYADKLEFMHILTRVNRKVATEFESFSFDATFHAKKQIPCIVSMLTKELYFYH
inactive: nilotinib 0.032 | [1] -0.024 | dasatinib 0.053 | [2] 0.023 | [3] 0.008 | quisinostat -0.029 | tipifarnib -0.033 | [4] 0 | [5] -0.01 | [6] 0.022

ATXN2 (UniProt Q99700)
inactive: nilotinib -0.04 | [1] 0.023 | dasatinib 0.023 | [2] -0.003 | [3] 0.047 | quisinostat -0.065 | tipifarnib 0.014 | [4] 0.045 | [5] 0.011 | [6] -0.028

C3 (UniProt P01024)
inactive: nilotinib 0.001 | [1] 0.027 | dasatinib 0.069 | [2] -0.006 | [3] -0.022 | quisinostat -0.085 | tipifarnib 0.027 | [4] -0.025 | [5] -0.066 | [6] 0.012

CARD11 (UniProt Q9BXL7)
inactive: nilotinib -0.047 | [1] 0.04 | dasatinib -0.053 | [2] 0.043 | [3] 0.004 | quisinostat -0.031 | tipifarnib -0.015 | [4] 0.025 | [5] 0.048 | [6] 0.009

AURKA (UniProt O14965)
inactive: nilotinib -0.065 | [1] 0.209 | dasatinib 0.226 | [2] 0.174 | [3] 0.027 | quisinostat -0.117 | tipifarnib -0.088 | [4] 0.18 | [5] -0.04 | [6] -0.05

CASP6 (UniProt P55212)
inactive: nilotinib 0.018 | [1] 0.017 | dasatinib 0.005 | [2] -0.026 | [3] -0.001 | quisinostat 0.013 | tipifarnib -0.027 | [4] -0.034 | [5] 0.003 | [6] 0.023

CHD5 (UniProt Q8TDI0)
inactive: nilotinib -0.007 | [1] 0.021 | dasatinib 0.038 | [2] -0.022 | [3] 0.007 | quisinostat -0.082 | tipifarnib 0.005 | [4] 0.02 | [5] -0.019 | [6] 0.01

CEP120 (UniProt Q8N960)
Sequence of UniProt Q8N960 (Q8N960 whole entry, looked up): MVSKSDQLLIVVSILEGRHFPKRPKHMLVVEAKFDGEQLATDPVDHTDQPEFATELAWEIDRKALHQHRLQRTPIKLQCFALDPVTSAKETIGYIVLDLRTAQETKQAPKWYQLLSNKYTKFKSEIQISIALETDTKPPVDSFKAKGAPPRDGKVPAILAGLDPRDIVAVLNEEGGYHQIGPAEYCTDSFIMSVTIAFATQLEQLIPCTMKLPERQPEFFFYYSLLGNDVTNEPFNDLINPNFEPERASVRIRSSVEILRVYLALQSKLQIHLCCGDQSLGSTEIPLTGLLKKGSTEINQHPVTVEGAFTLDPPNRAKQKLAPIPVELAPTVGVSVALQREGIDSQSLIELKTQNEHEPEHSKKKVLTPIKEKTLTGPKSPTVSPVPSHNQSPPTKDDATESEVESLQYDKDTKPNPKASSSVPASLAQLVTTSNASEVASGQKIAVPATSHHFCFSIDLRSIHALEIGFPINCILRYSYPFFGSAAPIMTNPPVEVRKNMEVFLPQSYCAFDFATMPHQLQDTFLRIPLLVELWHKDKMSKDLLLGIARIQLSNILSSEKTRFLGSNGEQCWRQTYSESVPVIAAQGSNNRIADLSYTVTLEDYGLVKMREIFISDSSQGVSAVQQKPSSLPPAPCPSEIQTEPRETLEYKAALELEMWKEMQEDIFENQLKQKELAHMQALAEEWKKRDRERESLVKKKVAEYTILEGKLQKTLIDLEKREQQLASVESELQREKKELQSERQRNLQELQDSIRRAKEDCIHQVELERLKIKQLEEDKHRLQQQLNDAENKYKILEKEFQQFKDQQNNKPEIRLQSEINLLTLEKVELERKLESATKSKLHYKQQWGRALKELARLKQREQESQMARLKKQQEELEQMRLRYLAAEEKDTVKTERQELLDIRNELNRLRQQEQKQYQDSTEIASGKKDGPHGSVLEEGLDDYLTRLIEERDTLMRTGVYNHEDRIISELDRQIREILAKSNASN
inactive: [1] -0.186 | dasatinib 0 | [2] -0.251 | [3] -0.001 | quisinostat -0.067 | tipifarnib 0.16 | [4] 0.013 | [5] 0.024 | [6] -0.151
active: nilotinib 0.524

C12orf45 (UniProt Q8N5I9)
Sequence of UniProt Q8N5I9 (Q8N5I9 whole entry, looked up): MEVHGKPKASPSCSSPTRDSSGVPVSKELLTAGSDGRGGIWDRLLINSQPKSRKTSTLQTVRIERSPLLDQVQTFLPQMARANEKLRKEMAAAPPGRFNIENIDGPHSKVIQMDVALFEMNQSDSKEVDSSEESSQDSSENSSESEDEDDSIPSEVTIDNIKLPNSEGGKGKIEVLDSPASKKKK
inactive: nilotinib -0.026 | [1] -0.003 | dasatinib 0.019 | [2] -0.017 | [3] 0.035 | quisinostat -0.019 | tipifarnib -0.014 | [4] -0.015 | [5] 0 | [6] 0.024

BPHL (UniProt Q86WA6)
Sequence of UniProt Q86WA6 (Q86WA6 whole entry, looked up): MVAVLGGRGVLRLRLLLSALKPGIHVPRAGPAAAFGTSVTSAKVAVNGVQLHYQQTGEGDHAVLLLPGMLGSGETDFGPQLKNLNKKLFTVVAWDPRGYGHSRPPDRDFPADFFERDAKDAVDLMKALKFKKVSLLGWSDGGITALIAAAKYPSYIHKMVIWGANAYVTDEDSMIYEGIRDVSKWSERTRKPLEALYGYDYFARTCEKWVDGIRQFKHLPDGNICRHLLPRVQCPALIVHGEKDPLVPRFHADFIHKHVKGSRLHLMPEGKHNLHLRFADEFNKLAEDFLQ
inactive: nilotinib -0.049 | [1] 0.084 | dasatinib 0.008 | [2] -0.043 | [3] 0.055 | quisinostat -0.02 | tipifarnib 0.01 | [4] -0.03 | [5] 0.016 | [6] 0.022

BET1 (UniProt O15155)
inactive: nilotinib 0.038 | [1] 0.052 | dasatinib -0.015 | [2] -0.011 | [3] 0 | quisinostat 0.023 | tipifarnib -0.063 | [4] -0.005 | [5] -0.057 | [6] -0.005

CD63 (UniProt P08962)
Sequence of UniProt P08962 (P08962 whole entry, looked up): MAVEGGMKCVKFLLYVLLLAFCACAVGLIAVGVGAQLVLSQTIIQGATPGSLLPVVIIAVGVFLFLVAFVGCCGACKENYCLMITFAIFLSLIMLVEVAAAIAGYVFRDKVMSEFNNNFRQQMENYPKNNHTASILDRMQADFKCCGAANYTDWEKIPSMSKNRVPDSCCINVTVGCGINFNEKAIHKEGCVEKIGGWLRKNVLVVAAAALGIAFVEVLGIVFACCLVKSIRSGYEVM
inactive: nilotinib -0.053 | [1] 0.098 | dasatinib -0.034 | [2] -0.032 | [3] 0.005 | quisinostat -0.08 | tipifarnib 0.126 | [4] -0.006 | [5] -0.043 | [6] -0.009

CDK8 (UniProt P49336)
inactive: nilotinib -0.025 | [1] -0.037 | dasatinib -0.054 | [2] 0.119 | [3] -0.032 | quisinostat -0.05 | tipifarnib -0.209 | [4] 0.018 | [5] -0.006 | [6] -0.033

CCPG1 isoform 5 (UniProt Q9ULG6)
Sequence of UniProt Q9ULG6 (Q9ULG6 whole entry, looked up): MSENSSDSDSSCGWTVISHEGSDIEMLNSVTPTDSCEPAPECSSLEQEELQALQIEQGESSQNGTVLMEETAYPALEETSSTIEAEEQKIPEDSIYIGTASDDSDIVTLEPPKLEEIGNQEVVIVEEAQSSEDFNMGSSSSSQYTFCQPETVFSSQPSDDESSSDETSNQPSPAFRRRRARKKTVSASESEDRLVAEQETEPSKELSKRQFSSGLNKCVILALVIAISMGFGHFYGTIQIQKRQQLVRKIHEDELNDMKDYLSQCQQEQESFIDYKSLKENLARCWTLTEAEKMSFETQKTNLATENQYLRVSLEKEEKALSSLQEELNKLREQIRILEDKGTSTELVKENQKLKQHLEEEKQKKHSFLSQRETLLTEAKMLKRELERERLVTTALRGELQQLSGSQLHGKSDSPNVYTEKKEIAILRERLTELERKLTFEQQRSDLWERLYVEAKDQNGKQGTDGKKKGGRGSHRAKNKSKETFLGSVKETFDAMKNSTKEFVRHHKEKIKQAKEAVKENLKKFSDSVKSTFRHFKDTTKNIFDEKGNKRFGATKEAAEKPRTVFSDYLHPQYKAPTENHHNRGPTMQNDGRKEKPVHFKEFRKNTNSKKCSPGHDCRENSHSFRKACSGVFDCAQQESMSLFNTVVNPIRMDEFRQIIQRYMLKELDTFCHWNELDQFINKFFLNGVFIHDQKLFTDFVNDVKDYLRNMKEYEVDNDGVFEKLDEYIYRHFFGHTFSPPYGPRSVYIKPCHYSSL
inactive: nilotinib 0.067 | [1] 0.017 | dasatinib 0.013 | [2] 0.087 | [3] 0.004 | quisinostat -0.021 | tipifarnib -0.033 | [4] 0.029 | [5] 0 | [6] -0.073

ATRIP (UniProt Q8WXE1)
inactive: nilotinib -0.014 | [1] -0.028 | dasatinib -0.059 | [2] 0.071 | [3] 0.045 | quisinostat -0.03 | tipifarnib -0.049 | [4] -0.007 | [5] 0.01 | [6] 0.032

CHCHD4 isoform 2 (UniProt Q8N4Q1)
Sequence of UniProt Q8N4Q1 (Q8N4Q1 whole entry, looked up): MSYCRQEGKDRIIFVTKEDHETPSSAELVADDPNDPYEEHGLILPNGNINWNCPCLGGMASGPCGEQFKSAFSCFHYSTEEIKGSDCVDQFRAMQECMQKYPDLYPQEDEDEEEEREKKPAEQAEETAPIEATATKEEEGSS
inactive: nilotinib -0.029 | [1] 0.023 | dasatinib -0.035 | [2] -0.031 | [3] -0.018 | quisinostat -0.156 | tipifarnib 0.018 | [4] 0.032 | [5] -0.008 | [6] -0.028

CDC25A (UniProt P30304)
inactive: nilotinib 0.013 | [1] -0.01 | dasatinib -0.035 | [2] -0.021 | [3] 0.024 | quisinostat 0.006 | tipifarnib 0.011 | [4] 0.017 | [5] 0.016 | [6] 0.025

C1orf112 (UniProt Q9NSG2)
Sequence of UniProt Q9NSG2 (Q9NSG2 whole entry, looked up): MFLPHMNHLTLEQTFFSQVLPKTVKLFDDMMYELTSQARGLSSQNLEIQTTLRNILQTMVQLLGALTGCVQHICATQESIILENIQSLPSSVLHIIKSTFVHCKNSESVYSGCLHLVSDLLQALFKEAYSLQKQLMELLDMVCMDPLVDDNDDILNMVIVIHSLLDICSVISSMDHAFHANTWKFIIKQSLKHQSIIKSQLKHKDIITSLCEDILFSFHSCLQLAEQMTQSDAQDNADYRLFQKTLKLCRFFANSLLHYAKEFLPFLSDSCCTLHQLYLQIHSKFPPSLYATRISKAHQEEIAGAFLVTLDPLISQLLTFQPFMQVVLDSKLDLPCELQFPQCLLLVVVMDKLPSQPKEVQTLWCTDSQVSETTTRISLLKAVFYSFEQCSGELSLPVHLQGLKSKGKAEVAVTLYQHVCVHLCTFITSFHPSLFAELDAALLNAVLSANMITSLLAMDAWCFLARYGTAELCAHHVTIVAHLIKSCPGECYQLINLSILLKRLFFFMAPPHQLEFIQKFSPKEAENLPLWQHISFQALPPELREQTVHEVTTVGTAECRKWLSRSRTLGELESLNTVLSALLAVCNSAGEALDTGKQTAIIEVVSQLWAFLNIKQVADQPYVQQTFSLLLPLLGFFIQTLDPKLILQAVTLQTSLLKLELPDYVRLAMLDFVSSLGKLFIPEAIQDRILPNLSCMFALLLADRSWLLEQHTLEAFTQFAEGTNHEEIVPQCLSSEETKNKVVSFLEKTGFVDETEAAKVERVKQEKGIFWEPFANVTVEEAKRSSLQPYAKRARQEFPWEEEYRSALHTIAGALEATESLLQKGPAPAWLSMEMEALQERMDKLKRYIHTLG
inactive: nilotinib 0.089 | [1] -0.015 | dasatinib -0.102 | [2] 0.017 | [3] 0.05 | quisinostat -0.1 | tipifarnib -0.046 | [4] 0.036 | [5] -0.03 | [6] -0.007

CDC7 (UniProt O00311)
Sequence of UniProt O00311 (O00311 whole entry, looked up): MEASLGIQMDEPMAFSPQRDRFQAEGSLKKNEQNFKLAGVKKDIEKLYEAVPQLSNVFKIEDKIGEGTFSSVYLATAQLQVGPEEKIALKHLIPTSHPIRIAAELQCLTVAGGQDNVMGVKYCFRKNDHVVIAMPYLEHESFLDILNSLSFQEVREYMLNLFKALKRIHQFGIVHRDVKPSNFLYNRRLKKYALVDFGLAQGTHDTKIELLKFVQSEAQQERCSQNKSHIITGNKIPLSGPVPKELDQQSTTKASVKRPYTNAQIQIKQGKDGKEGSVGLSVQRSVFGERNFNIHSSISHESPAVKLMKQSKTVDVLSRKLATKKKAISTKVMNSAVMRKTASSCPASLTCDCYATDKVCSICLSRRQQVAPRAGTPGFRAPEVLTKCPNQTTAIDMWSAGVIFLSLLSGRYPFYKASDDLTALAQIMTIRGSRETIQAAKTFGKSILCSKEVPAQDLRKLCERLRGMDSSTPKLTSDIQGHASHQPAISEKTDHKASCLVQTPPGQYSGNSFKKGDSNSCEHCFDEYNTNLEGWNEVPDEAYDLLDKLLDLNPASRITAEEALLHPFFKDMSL
inactive: nilotinib -0.049 | [1] 0.028 | dasatinib 0.029 | [2] 0.059 | [3] 0.001 | quisinostat -0.047 | tipifarnib -0.009 | [4] 0.015 | [5] -0.022 | [6] -0.016

BNIP1 (UniProt Q12981)
inactive: nilotinib -0.004 | [1] -0.037 | dasatinib -0.005 | [2] -0.028 | [3] -0.045 | quisinostat -0.014 | tipifarnib -0.046 | [4] -0.034 | [5] -0.033 | [6] 0.057

CHCHD1 (UniProt Q96BP2)
inactive: nilotinib -0.09 | [1] -0.023 | dasatinib 0.084 | [2] -0.043 | [3] -0.097 | quisinostat -0.174 | tipifarnib -0.03 | [4] 0 | [5] -0.023 | [6] -0.019

CDC25C (UniProt P30307)
inactive: nilotinib 0.039 | [1] -0.037 | dasatinib 0.042 | [2] -0.048 | [3] 0.004 | quisinostat 0.056 | tipifarnib -0.004 | [4] 0.025 | [5] 0.015 | [6] 0.05

CALM2 (UniProt P0DP24)
inactive: nilotinib -0.009 | [1] 0.014 | dasatinib -0.013 | [2] 0.022 | [3] -0.001 | quisinostat -0.178 | tipifarnib 0.016 | [4] -0.053 | [5] -0.014 | [6] -0.06

ATE1 isoform 2 (UniProt O95260)
inactive: nilotinib -0.099 | [1] -0.006 | dasatinib 0.069 | [2] -0.032 | [3] 0.017 | quisinostat -0.014 | tipifarnib 0.025 | [4] 0.034 | [5] -0.002 | [6] 0.014

CFDP1 (UniProt Q9UEE9)
inactive: nilotinib -0.008 | [1] 0.051 | dasatinib 0.029 | [2] 0.035 | [3] 0.009 | quisinostat -0.102 | tipifarnib 0.013 | [4] -0.038 | [5] -0.013 | [6] -0.026
